Screening data from PubChem.
A selection: hits, their analogues and other compounds. The true share with any hit is near 4.1%.
VHR inh abs – VHR1 phosphatase inhibitors, primary screen, biochemical, absorbance, uHTS | inhibition, % at 13.3 µM | AID 1654, 2009 | Dual specificity protein phosphatase 3 (Homo sapiens), P51452 | recombinant VHR phosphatase, pNPP absorbance | 290,000 tested, 0.52% active; in the data active = inhibition above about 50%
Target sequence (P51452 whole entry, looked up): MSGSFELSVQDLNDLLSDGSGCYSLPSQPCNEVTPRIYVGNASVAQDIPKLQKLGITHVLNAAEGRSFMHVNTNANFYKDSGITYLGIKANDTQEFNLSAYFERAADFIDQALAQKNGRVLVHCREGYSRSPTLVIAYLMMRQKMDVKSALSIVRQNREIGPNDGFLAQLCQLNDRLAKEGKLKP
Bead autofluor – counter-screen for toxin protease inhibitors: compound fluorescence; compound autofluorescence counterscreen, microsphere flow cytometry; active compounds read high; fluorescence intensity (concentration not given with the values); 360,000 tested, 3.1% active; in the data active = fluorescence intensity above about 16000; inconclusive = no clear call, values can overlap the other calls
Anthrax LF prot – Bacillus anthracis LF protease inhibitors, primary screen, biochemical, multiplex microsphere, MLPCN library; Lethal factor (Bacillus anthracis), P15917; multiplex microsphere protease cleavage assay; inhibition, % at 10 µM; 360,000 tested, 0.12% active; also: plate controls were buffer without enzyme for full effect and enzyme alone for no effect
MazEF act – activators of E. coli MazEF toxin-antitoxin RNase, primary screen, biochemical, fluorescence, uHTS; 350,000 tested, 0.32% active; FAM/BHQ RNA-DNA oligo cleavage fluorescence, 5 h; Endoribonuclease toxin MazF (Escherichia coli (strain K12)), P0AE70; activation, % at 20 µM; in the data active = activation above about 50%
Target sequence (P0AE70 whole entry, looked up): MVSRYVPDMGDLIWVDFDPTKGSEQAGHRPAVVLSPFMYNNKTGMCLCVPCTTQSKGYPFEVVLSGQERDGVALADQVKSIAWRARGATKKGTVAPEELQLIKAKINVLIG
BoNT-A LC inh2 – BoNT/A light chain protease inhibitors, primary screen, biochemical, flow cytometry, MLPCN library; Botulinum neurotoxin type A light chain protease (Clostridium botulinum A str. ATCC 3502); multiplex microsphere protease substrate cleavage; inhibition, % at 10 µM; 360,000 tested, 0.17% active; AID 588499, 2011; also: plate controls were buffer without enzyme for full effect and enzyme alone for no effect
BoNT-F LC inh – BoNT/F light chain protease inhibitors, primary screen, biochemical, flow cytometry, MLPCN library; Botulinum neurotoxin type F light chain protease (Clostridium botulinum); Multiplex microsphere protease cleavage assay; inhibition, % at 10 µM; 360,000 tested, 0.22% active; in the data active = inhibition above about 35%, passing the limit was not always enough; inconclusive = no clear call, values can overlap the other calls; also: plate controls were buffer without enzyme for full effect and enzyme alone for no effect
* = called active by the depositor; ? = inconclusive; nt = no result given. Rule as the data show it, unless noted: active = inhibition above about 30%; inconclusive = no clear call, values can overlap the other calls; inactive = below that.

SMILES	VHR inh abs	Bead autofluor	Anthrax LF prot	MazEF act	BoNT-A LC inh2	BoNT-F LC inh
COc1ccc(N2CCN(C(=O)c3ccc(S(=O)(=O)N4CCOCC4)cc3)CC2)cc1	51*	22765*	2	-2	0	2
CC(Nc1cccc([N+](=O)[O-])c1)C(=O)Nc1ccc(S(=O)(=O)N2CCCC2)cc1 (configuration not stated)	nt	4884	0	-2	2	-4
COC(=O)c1cnc(NC(=O)C2(C)CCN2C(=O)C(C)C)s1 (configuration not stated)	nt	3398	-2	nt	0	2
O=C(NC1CC1)C1CCN(Cc2cnn(-c3ccccc3)c2-n2cccc2)CC1	-7	23345*	1	11	-2	-4
Cc1nc2ccccc2n1CC(=O)NCc1ccccc1	2	22747*	0	10	1	4
CC(C)C(=O)Nc1ccc2c(c1)nc1n2CCSC1	-10	16136*	-1	5	1	7
CCn1cc(Br)c(C(=O)Nc2ccc(OC)cc2)n1	7	6025	-9	3	0	-1
c1ccc2[nH]c(CN3CCCCCC3)nc2c1	5	20479*	0	3	1	-2
Cc1cc(C(=O)COC(=O)C2=NNC(=O)CC2)c(C)n1-c1cccc(C(F)(F)F)c1	9	17667*	-11	-2	6	5
O=C(NCCCN1CCOCC1)C1COc2ccccc2O1 (configuration not stated)	-1	16494*	-2	3	-1	-5
Cc1ccc(SCC2=NN(c3nc(C)cc(C)n3)C(=O)C2)cc1	37	3119	-4	-5	0	-4
Cc1c([C@@H]2C[C@H]3CN(Cc4cccc(Cl)c4)C(=O)[C@]34CCCN24)cnn1C	34	8790	-1	-8	-1	-1
Cc1ccc(S(=O)c2ccc(C)cc2)cc1	29	20056*	0	3	?	-2
CC1CCCCN1C(=O)COC(=O)C1CCN(S(=O)(=O)c2ccc3c(c2)OCCO3)CC1 (configuration not stated)	nt	17025*	-8	4	-46	-80
CCCCC(CC)C(=O)Nc1ccc(C)c(O)c1 (configuration not stated)	53*	4031	-7	3	-1	-2
Cc1cccc2cc(C(c3nnnn3Cc3ccccc3)N3CCCc4ccccc43)c(=O)[nH]c12 (configuration not stated)	-17	23808*	5	2	?	2
Cc1ccc(-c2nc3ccc(Br)cn3c2Cc2ccsc2)cc1	nt	5688	10	nt	19	-20
CN(C)S(=O)(=O)N1CCN(c2ccc(Cl)cc2)CC1	18	16470*	-2	5	0	0
COc1cccc(C(=O)CN(C(=O)c2ccc(Cl)c(Cl)c2)N2C(=O)C3CCCCC3C2=O)c1 (configuration not stated)	8	17192*	-3	-2	-2	-3
NC(=O)CN1CCCC1=O	9	6469	-3	-18	-1	3
O=C1Nc2cc(C(=O)N3CCOCC3)ccc2S/C1=C/c1ccccc1F	nt	3543	-2	11	0	-8
COc1cccc(N2CN(CCc3ccccc3)CNC2=S)c1	-1	3380	?	6	8	50*
O/N=C(/c1ccccc1)c1cc2cc(Br)cc(Br)c2o1	7	3708	30*	-15	0	10
CCc1cccc(CC)c1NC(=O)c1cccc(N)c1	56*	3681	-5	7	-1	-5
CCOC(=O)C1(CCOC)CCCCC1=O (configuration not stated)	nt	4101	-5	7	0	6
O=C(CSc1ncn[nH]1)NCCOc1ccccc1	12	3302	1	0	0	-1
O=C(CC1C(=O)NCCN1C(=O)Nc1ccccc1)Nc1ccc2c(c1)OCO2 (configuration not stated)	29	2326	-7	-5	0	1
